HT1080NT lethal = qHTS for induction of synthetic lethality in tumor cells producing 2HG: qHTS for the HT-1080-NT fibrosarcoma cell line; HT-1080-NT fibrosarcoma viability, CellTiter-Glo ATP luminescence, 48 h; Potency, µM (titrated, usually from 46.1 µM), inactives show top-dose activity, negative = less viability, usual class: cytotoxic; 360,000 compounds, 1.6% hits;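 further: NT is the 2HG producing partner of a matched IDH1 knockdown line; 0% = DMSO-treated cells and -100% = media-only wells without cells; nearly all actives have a fitted effect of over 55% in size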
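Read-out is CellTiter-Glo luminescence after 10 minutes at room temperature, following 48 hours' compound treatment of HT-1080-NT cells (750 cells/well, RPMI, 5% FBS, 37 degrees C).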
KB-V1 MDR tox = qHTS assay for MDR1-selective chemotherapeutics: Primary screen using the drug-selected MDR subline cells KB-V1; KB-V1 MDR cells viability, CellTiter-Glo, 72 h; Potency, µM (titrated, usually from 46.1 µM), usual class: cytotoxic; 400,000 compounds, 3.4% hits; further: on the % scale 0 is the no-effect control and ±100 the full control effect; nearly all actives have a fitted effect of over 60% in size
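Cells of the MDR subline KB-V1 are plated, dosed with compound at multiple concentrations, and incubated 72 h at 37 degrees C; CellTiter-Glo is then added and luminescence read after 10 min.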
KB-3-1 cytotox = qHTS assay for MDR1-selective chemotherapeutics: Primary screen using the parental adenocarcinoma cell KB-3-1. Potency, µM (doses to about 46.1 µM), actives largely listed as cytotoxic. 400,000 compounds, 1.4% hits. AID 1347075, 2019. KB-3-1 viability, CellTiter-Glo ATP luminescence, 72 h; further: on the % scale 0 is the no-effect control and ±100 the full control effect; nearly all actives have a fitted effect of over 60% in size
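Screening of KB-3-1 cells (DMEM, 10% FBS, phenol-red free) ran from lowest to highest compound concentration; after 72 h at 37 °C viability was read luminescently and curves fitted.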
MCF10A rereplic = A quantitative high throughput screen for small molecules that induce DNA re-replication in MCF 10a normal breast cells; MCF 10A DNA re-replication, Hoechst nuclear intensity, 48 h; Potency, µM (highest dose often 46.1 µM), for inactives: top-dose activity, positive = re-replication, most hits filed as activators; 350,000 compounds, 2.9% hits; further: % of control where 0% means no effect; nearly all actives have a fitted effect of over 50% in size
HT1080 IDH1KD tx = qHTS for induction of synthetic lethality in tumor cells producing 2HG: qHTS for the HT-1080-IDH1KD cell line; HT-1080 IDH1 knockdown viability, ATP luminescence, 48 h; Potency, µM (series often up to 46.1 µM), for the others: at the top dose activity, negative = toxicity, most hits filed as cytotoxic; 360,000 compounds, 2% hits; AID 686971, 2013;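 further: 0% = DMSO wells and -100% = cell-free medium wells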
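IDH1KD HT-1080 cells, 750/well, RPMI + 5% FBS; compound pinned after 2 h settling; 48 h, 37 °C; CellTiter-Glo luminescence; % activity normalised to DMSO and no-cell wells; curves fitted, classed by r2 and efficacy.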
SW480 rerep = A quantitative high throughput screen for small molecules that induce DNA re-replication in SW480 colon adenocarcinoma cells. SW480 DNA re-replication, Hoechst DNA content imaging, 48 h. Potency, µM (highest dose often 46.1 µM), inactives show at the highest dose re-replication activation, most hits filed as activators. 340,000 compounds, 1.8% hits; further: % of control where 0% means no effect; nearly all actives have a fitted effect of over 55% in size
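Image-based DNA-content assay: after two days of treatment, nuclei were labelled with the DNA dye Hoechst and imaged, and hits were compounds raising the count of nuclei showing high fluorescence intensity.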
An asterisk follows results filed as active; [ ] = dose if it differs, or a comment. This is a sample that favours compounds with a hit; in the whole collection about 7.9% have one here. The call rests on the fitted dose curve; in most records, active means well fitted curve in the direction sought with a large enough effect; inconclusive means small, poorly fitted or top-dose-only effect, or another doubt; inactive means no such curve, though single readings can be large; an effect the other way counts as inactive or inconclusive. Potency means the concentration at half of the fitted maximal effect.

Results for Cn1c(=O)[nH]c(=O)c2c1nc(CN1CCN(c3cccc(Cl)c3)CC1)n2CCc1ccccc1 ?
HT1080NT lethal: inconclusive; KB-V1 MDR tox: inconclusive; KB-3-1 cytotox: inactive; MCF10A rereplic: -2%; HT1080 IDH1KD tx: inconclusive; SW480 rerep: 15%

How did CCCC(=O)N(C1CC(C)C(C#N)(C#N)C1(C#N)C#N)N(C)C (centres undefined) do in these assays?
HT1080NT lethal: inconclusive; KB-V1 MDR tox: inactive; KB-3-1 cytotox: inactive; MCF10A rereplic: 2.9µM*; HT1080 IDH1KD tx: inconclusive; SW480 rerep: 4.6µM*

What do the screens show for `Cc1nn(CC(C)C)c(Cl)c1C(=O)N(c1ccc(Cl)cc1F)S(C)(=O)=O`?
HT1080NT lethal: inconclusive; KB-V1 MDR tox: inconclusive; KB-3-1 cytotox: inactive; MCF10A rereplic: 21µM*; HT1080 IDH1KD tx: -19%; SW480 rerep: 11%

Results for CCCCCC(=O)Nc1ccc2ccccc2c1 ?
HT1080NT lethal: -4%; KB-V1 MDR tox: inactive; KB-3-1 cytotox: inactive; MCF10A rereplic: inconclusive; HT1080 IDH1KD tx: -2%; SW480 rerep: -1%

Results for Cc1ccc(Oc2ccc(C(=O)NCc3ccncc3)cc2)cc1 ?
HT1080NT lethal: inconclusive; KB-V1 MDR tox: 21µM*; KB-3-1 cytotox: inactive; MCF10A rereplic: 2%; HT1080 IDH1KD tx: inconclusive; SW480 rerep: 2%

Results for COc1ccc2cc(/C=N/NC(=O)c3ccc(CN(c4cccc(Cl)c4Cl)S(C)(=O)=O)cc3)c(Cl)nc2c1 ?
HT1080NT lethal: inconclusive; KB-V1 MDR tox: inconclusive; KB-3-1 cytotox: 2.6µM*; MCF10A rereplic: inconclusive; HT1080 IDH1KD tx: inconclusive; SW480 rerep: -5%

What do the screens show for `Cc1nc(Nc2ncc(C(=O)Nc3c(C)cccc3Cl)s2)cc(N2CCN(CCO)CC2)n1`?
KB-V1 MDR tox: inactive; KB-3-1 cytotox: inconclusive; MCF10A rereplic: 19µM*; SW480 rerep: 17µM*

What do the screens show for `CCOc1ccc(S(=O)(=O)Nc2nc3ccccc3nc2N2CCN(C)CC2)cc1`?
HT1080NT lethal: -1%; KB-V1 MDR tox: inactive; KB-3-1 cytotox: inactive; MCF10A rereplic: 20%; HT1080 IDH1KD tx: 1%; SW480 rerep: 1%

How did COc1cccc(Cn2cc(-c3cccc(C(F)(F)F)c3)nn2)c1 do in these assays?
HT1080NT lethal: 21%; KB-V1 MDR tox: inconclusive; KB-3-1 cytotox: inactive; MCF10A rereplic: 9%; HT1080 IDH1KD tx: 9%; SW480 rerep: -12%

What do the screens show for `CC1CC(C)CN(Cc2nc(N)nc(Nc3ccccc3)n2)C1` (centres undefined)?
HT1080NT lethal: 1%; KB-V1 MDR tox: inactive; KB-3-1 cytotox: inactive; MCF10A rereplic: inconclusive; HT1080 IDH1KD tx: 8%; SW480 rerep: -2%

How did Cc1ccc(S(=O)(=O)N2CCN(c3ncnc4sccc34)CC2)cc1C do in these assays?
HT1080NT lethal: inconclusive; KB-V1 MDR tox: 5.2µM*; KB-3-1 cytotox: inconclusive; MCF10A rereplic: inconclusive; HT1080 IDH1KD tx: inconclusive; SW480 rerep: 8%

What do the screens show for `COc1ccc(-n2c(C)nn(C)c2=O)c(OC)c1`?
HT1080NT lethal: 0%; KB-V1 MDR tox: inactive; KB-3-1 cytotox: inactive; MCF10A rereplic: -4%; HT1080 IDH1KD tx: -13%; SW480 rerep: 2%

Results for Cc1cc(C)n(-c2nc3ccccc3nc2Nc2ccc(Cl)c(C(=O)OC(C)C)c2)n1 ?
KB-V1 MDR tox: inactive; KB-3-1 cytotox: inactive

Results for Cc1ccc2[nH]cc(CCNC(=O)Nc3ccccc3)c2c1 ?
HT1080NT lethal: 4%; KB-V1 MDR tox: inactive; KB-3-1 cytotox: inactive; MCF10A rereplic: -6%; HT1080 IDH1KD tx: 9%; SW480 rerep: 4%

Results for CC1(C)c2[nH]c3ccccc3c2C[C@H]2C(=O)N(Cc3cccc(F)c3)C(=O)N21 ?
KB-V1 MDR tox: inactive; KB-3-1 cytotox: inconclusive; MCF10A rereplic: inconclusive; SW480 rerep: inconclusive

Results for Cc1cccc(Nc2c([N+](=O)[O-])cc(C(=O)N3CC(=O)Nc4ccccc43)cc2[N+](=O)[O-])c1 ?
HT1080NT lethal: -14%; KB-V1 MDR tox: inactive; KB-3-1 cytotox: inactive; MCF10A rereplic: -1%; HT1080 IDH1KD tx: -17%; SW480 rerep: 5%

Results for O=C(COC(=O)C1(c2ccc(F)cc2)CCCC1)N1CCc2ccccc21 ?
HT1080NT lethal: -3%; KB-V1 MDR tox: 21µM*; KB-3-1 cytotox: inactive; MCF10A rereplic: 16%; HT1080 IDH1KD tx: -2%; SW480 rerep: -54%

Results for Cc1cc(C(=O)N/N=C/c2cc(Br)cc(Br)c2OC(=O)c2cccc(F)c2)n[nH]1 ?
HT1080NT lethal: -5%; KB-V1 MDR tox: inconclusive; KB-3-1 cytotox: inconclusive; MCF10A rereplic: 15µM*; HT1080 IDH1KD tx: -18%; SW480 rerep: 0.92µM*

What do the screens show for `CC(=O)c1c(C)[nH]c(C(=O)OCC(=O)N(C)C)c1C`?
HT1080NT lethal: 0%; KB-V1 MDR tox: inactive; KB-3-1 cytotox: inactive; MCF10A rereplic: inconclusive; HT1080 IDH1KD tx: 6%; SW480 rerep: 13%

How did N#CC1=C(SCC(=O)c2ccc(Cl)cc2)NC2=C(C(=O)CCC2)C1c1ccco1 (centres undefined) do in these assays?
HT1080NT lethal: 18µM*; KB-V1 MDR tox: inactive; KB-3-1 cytotox: inconclusive; MCF10A rereplic: 11µM*; HT1080 IDH1KD tx: 18µM*; SW480 rerep: inconclusive

What do the screens show for `COc1cccc(NC(=S)N(CCc2c(C)[nH]c3ccc(C)cc23)Cc2cccs2)c1`?
HT1080NT lethal: -4%; KB-V1 MDR tox: inconclusive; KB-3-1 cytotox: 16µM*; MCF10A rereplic: -2%; HT1080 IDH1KD tx: -29%; SW480 rerep: inconclusive

What do the screens show for `Cc1cc(C)cc(-n2ncc3c2CCCC3NC(=O)c2ccccc2N2CCOCC2)c1` (centres undefined)?
HT1080NT lethal: inconclusive; KB-V1 MDR tox: inconclusive; KB-3-1 cytotox: inconclusive; MCF10A rereplic: inconclusive; HT1080 IDH1KD tx: 16µM*; SW480 rerep: 21µM*

Results for CC(=O)Nc1sc2c(c1-c1nc3ccccc3s1)CN(C(C)C)CC2 ?
KB-V1 MDR tox: inconclusive; KB-3-1 cytotox: inconclusive; MCF10A rereplic: inconclusive; SW480 rerep: 2.6µM*

What do the screens show for `Cc1cc(C(=O)N/N=C/c2ccc(-c3ccc([N+](=O)[O-])cc3Cl)o2)n[nH]1`?
HT1080NT lethal: -2%; KB-V1 MDR tox: inactive; KB-3-1 cytotox: inactive; MCF10A rereplic: 18µM*; HT1080 IDH1KD tx: 1%; SW480 rerep: 18µM*

What do the screens show for `CC(=O)Nc1cccc(OCCCOc2cccc([N+](=O)[O-])c2)c1`?
HT1080NT lethal: 3%; KB-V1 MDR tox: 9.2µM*; KB-3-1 cytotox: inactive; MCF10A rereplic: 8%; HT1080 IDH1KD tx: 15%; SW480 rerep: inconclusive
